Screens (PubChem BioAssay)
Compounds with a hit are over-represented: about 9.9% of the library has one in this group of screens.
SW480 rerep: DNA re-replication induction in SW480 cells. SW480 DNA re-replication, Hoechst DNA content imaging, 48 h. Potency, µM (series often up to 46.1 µM), inactives show at the top dose re-replication activation, usual class: activators. 1.8% of 340,000 active; further: potency means the concentration at half of the fitted maximal effect; % of control where 0% means no effect; nearly all actives have a fitted effect of over 55% in size
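SW480 cells exposed to compounds for 48 hr at 37 C, 5% CO2, then Hoechst-stained 40 min. Nuclear DNA content imaged by fluorescence scanning (405 nm excitation, 500-530 nm emission); re-replication scored as increased high-intensity nuclei.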
KB-V1 MDR tox: kills drug-selected multidrug resistant KB-V1 cells; KB-V1 MDR cells viability, CellTiter-Glo, 72 h; Potency, µM (top dose mostly 46.1 µM), actives largely listed as cytotoxic; 3.4% of 400,000 active; further: potency means the concentration at half of the fitted maximal effect; on the % scale 0 is the no-effect control and ±100 the full control effect; nearly all actives have a fitted effect of over 60% in size
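Following 72 h at 37 degrees C with compound, KB-V1 cell viability was read by CellTiter-Glo luminescence, medium being phenol-red-free DMEM plus 10% FBS; concentration-response parameters came from normalized, curve-fitted qHTS data.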
IL-1B inflam inh: inflammasome signaling inhibition, IL-1 beta readout; THP-1 LPS/ATP IL-1B secretion, AlphaLISA, 16 h; stronger effect = lower value; activity change, % at 57.5 µM; 4.7% of 360,000 active; in the data active means activity change below about -50%; inconclusive means mostly about -30% to -49%; further: on the % scale 0 is the no-effect control and ±100 the full control effect
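Secreted IL-1B measured by AlphaLISA bead assay after 16 h compound exposure of THP-1 cells; compounds (final up to 57.5 uM) added 1 h before LPS (250 ng/mL) and ATP (1.25 mM) stimulation; lower signal means less secretion.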
KB-3-1 tox: kills parental KB-3-1 adenocarcinoma cells; KB-3-1 viability, CellTiter-Glo ATP luminescence, 72 h; Potency, µM (doses to about 46.1 µM), usual class: cytotoxic; 1.4% of 400,000 active; further: potency means the concentration at half of the fitted maximal effect; on the % scale 0 is the no-effect control and ±100 the full control effect; nearly all actives have a fitted effect of over 60% in size
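Cytotoxicity in the drug-sensitive parental line KB-3-1 was scored as loss of CellTiter-Glo luminescence following 72 h incubation with compound. Values come from curve fitting of normalized concentration-response data.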
MCF10A rerep: DNA re-replication induction in MCF 10a cells; MCF 10A DNA re-replication, Hoechst nuclear intensity, 48 h; Potency, µM (doses to about 46.1 µM), without a hit: at the top dose activity, positive = re-replication, hits mostly activators; 2.9% of 350,000 active; further: potency means the concentration at half of the fitted maximal effect; % of control where 0% means no effect; nearly all actives have a fitted effect of over 50% in size
* = called active by the depositor; i = inactive; ? = inconclusive; / = no result given; ! = a repeat was not active; [ ] = dose if it differs, or a comment. Unless noted, the call rests on the fitted dose curve; in most records, active means well fitted curve in the direction sought with a large enough effect; inconclusive means small, poorly fitted or top-dose-only effect, or another doubt; inactive means no such curve, though single readings can be large; an effect the other way counts as inactive or inconclusive.

SMILES	SW480 rerep	KB-V1 MDR tox	IL-1B inflam inh	KB-3-1 tox	MCF10A rerep
O=C(NCCCn1ccnc1)c1ccc(COc2ccccc2)o1	-3%	i	5	i	14%
NC(=O)c1c(NC(=O)C2COc3ccccc3O2)sc2c1CCN(Cc1ccccc1)C2 (stereo not given)	?	?	8	?	23µM*
COC(=O)Nc1ccc(S(=O)(=O)NNC(=O)c2c(O)c3ccccc3[nH]c2=O)cc1	?	i	18	i	21µM*
c1ccc(-c2nc(NCCCn3ccnc3)c3oc4ccccc4c3n2)cc1	?	5.8µM*	-79*	?	?
CCOC(=O)c1c(C)[nH]c(C(=O)COC(=O)CNS(=O)(=O)c2ccc(C)cc2)c1C	-3%	4.6µM*	14	i	-2%
CCOC1=C2CN(S(=O)(=O)c3ccc(C)cc3)[C@@H](c3ccc(CC)cc3)C[C@H]2[C@H]2C(=O)N(c3ccccc3)C(=O)[C@H]2C1	/	i	12	i	/
Cc1ccc(N(C)S(=O)(=O)c2cccc(C(=O)NC3CC(C)(C)NC(C)(C)C3)c2)cc1	1%	i	-21	i	9%
COc1cccc(CN(C(=O)Cc2c[nH]c3ccccc23)C(C(=O)NC2CCCCC2)c2ccc(C)o2)c1 (stereo not given)	?	21µM*	-68*	?	6%
O=C(CSc1nc2nn(-c3ccccc3)c(=O)c-2c2n1CCCCC2)Nc1ccc(F)c(F)c1	4%	i	-28	i	2%
NC(=O)NNC1=Nc2cccc3cccc1c23	-2%	i	-9	i	-1%
CCOC(=O)c1nc(S(C)(=O)=O)ncc1N1CCOCC1	0%	i	5	i	-1%
CC(C)(C)OC(=O)N/N=C/c1cccn1-c1ccc([N+](=O)[O-])cc1	?	i	-11	i	28%
CC(=O)Nc1cc(N=Cc2ccc(O)cc2O)c(Cl)cc1Cl	?	i	-102*	i	21µM*
CCS(=O)(=O)c1nc2ccccc2n1Cc1ccccn1	-6%	i	14	i	-5%
Cc1ccc(C)c(C2NC(=O)c3ccccc3N2)c1 (stereo not given)	7.3µM*	i	10	?	2.3µM*
Cc1cc([N+](=O)[O-])ccc1NCc1ccc2c(c1)OCCO2	-57%	?	-51*	i	?
COC(=O)c1cccc(NC(=S)Nc2ccc(Cl)c(Cl)c2)c1	-1%	i	-65*	i	?
COc1cc2oc(=O)cc(-c3cccc(-c4ccc(C(F)(F)F)cc4)c3)c2c(OC)c1OC	0%	i	-8	i	?
COc1ccc(C2CC(c3ccccc3)=NN2C(=O)COC(=O)c2cccnc2Cl)cc1 (stereo not given)	/	?	-6	i	3%
CCN(CC(=O)Nc1cccc(OC)c1)c1ncnc2sc(C)c(C)c12	-140%	2.3µM*	-22	?	-57%
COc1ccc(/C=C/C(=O)c2cc(F)ccc2OC(=O)c2ccccc2C)cc1OC	1.2µM*	i	-99*	?	1.2µM*
COC(=O)CSc1nnc(C2COc3ccccc3O2)n1-c1ccccc1 (stereo not given)	23%	i	23	i	21µM*
COc1ccc(-c2cc(C(=O)OCc3ccccn3)c3ccccc3n2)cc1	13µM*	i	-4	i	?
Cc1cccc(N2CCN(C(=O)c3ccnn3C)CC2)c1C	-2%	i	0	i	-1%
CCNC(=S)N1CCC(Cc2ccccc2)CC1	-7%	i	-11	i	7%
SMILES	SW480 rerep	KB-V1 MDR tox	IL-1B inflam inh	KB-3-1 tox	MCF10A rerep
CCOC(=O)Cn1c(=O)oc2cc(S(=O)(=O)N3CCC(C(=O)OCC)CC3)ccc21	/	i	/	i	/
CCN(CC)S(=O)(=O)c1ccc(NC(=O)c2ccc(CN3CCOCC3)cc2)cc1	1%	?	-2	3.3µM*	0%
CCN(Cc1ccccc1)S(=O)(=O)c1ccc(C(=O)N(CCCN(C)C)c2nc3c(C)c(C)ccc3s2)cc1	6.5µM*	?	-84*	?	16µM*
COc1ccc(Cn2cc(CN(C)C3CN(Cc4cn(Cc5ccc(OC)cc5)nn4)S(=O)(=O)C3)nn2)cc1 (stereo not given)	/	i	-7	i	/
Cc1ccc2nc(SCC(=O)c3ccc4c(c3)OCO4)[nH]c2c1	-3%	i	24	i	-2%
Cn1nc(SCc2ccccc2)c(=O)[nH]c1=O	/	i	3	i	/
O=C(O)C1CCCN(S(=O)(=O)c2ccccc2[N+](=O)[O-])C1 (stereo not given)	1%	?	6	i	-7%
Cc1nn(Cc2c(Cl)cccc2Cl)c(Cl)c1/C=N/NC(=O)c1cccnc1	?	i	-1	i	21µM*
